This is a sample that favours compounds with a hit; in the whole collection about 4.3% have one here.
ADAM10 inh – human ADAM10 inhibitors, primary screen, biochemical, QFRET, HTS | hit rate 0.62% among 370,000 | inhibition, % at 7 µM | recombinant ADAM10, EDANS/DABCYL FRET peptide cleavage, 3 h;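 active = inhibition above a per-campaign cutoff equal to the mean of compounds falling between control-based bounds plus 3 SD, cut at about 20% in these data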
NR3A LBD binder – binders of NR3A ligand-binding domain, primary screen, biophysical, differential scanning fluorimetry, uHTS | Glutamate receptor ionotropic, NMDA 3A (GRIN3A) ligand-binding domain | NR3A LBD differential scanning fluorimetry, Tm shift; 0% = protein alone, 100% = glycine-bound protein | Tm shift relative to glycine control, % at 25 µM | hit rate 2.5% among 340,000 | AID 1259313, 2017;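 active = melting temperature shift of at least 10% of the positive control shift, at one fixed dose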
ADAM17 inh – ADAM17 inhibitors, primary screen, biochemical, QFRET | Disintegrin and metalloproteinase domain-containing protein 17 (Homo sapiens), P78536 | AID 720648, 2013 | recombinant ADAM17, EDANS/DABCYL FRET peptide cleavage | hit rate 0.83% among 370,000 | inhibition, % at 6.95 µM;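 active = inhibition above the mean of compounds lying between control limits plus 3 SD, set per campaign, cut at about 8.5% in these data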
FAS TE block – FAS thioesterase domain inhibitors, primary screen, biochemical, fluorescence intensity, uHTS; Fatty acid synthase (Homo sapiens), P49327; recombinant FAS-TE, OMFH fluorogenic substrate, fluorescence endpoint; inhibition, % at 15 µM; hit rate 0.67% among 360,000;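 active = compounds whose normalised, plate-corrected inhibition of enzyme fluorescence in the single-dose primary screen is 50% or more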
sPLA2-III inh – human group III sPLA2 inhibitors, primary screen, biochemical, QFRET, BODIPY PC-A2 liposome substrate; hit rate 0.56% among 370,000; QFRET BODIPY PC-A2 liposome hydrolysis, fluorescence; AID 743126, 2013; inhibition, % at 12.2 µM;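 active = inhibition above mean plus 3 SD of compounds lying within the high and low control bounds, cut at about 19% in these data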
FAS-TE inh conf – FAS thioesterase domain inhibitors, confirmation, biochemical, fluorescence intensity, single concentration | shares compounds with FAS TE block | inhibition, % at 15 µM | recombinant FAS-TE, OMFH fluorogenic substrate | hit rate 45% among 2,300;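 active = compounds inhibiting the enzyme by at least 50% at 15 µM in any one of the replicates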
Of the large screens only hits and unclear results are named; the others gave an inactive call (follow-up assays come after a bar, where shown).

COc1cc(OC)c2c(-c3ccccc3)cc(=O)oc2c1C(CC(=O)N1CCN(c2ccccc2)CC1)c1ccc(N(C)C)cc1 (configuration not stated)	FAS TE block 70 | FAS-TE inh conf inactive
COc1ccc(N2CCN(C(=O)CSc3ccc([N+](=O)[O-])cc3)CC2)cc1	FAS TE block 60 | FAS-TE inh conf 33
COc1ccc2c(c1)C(=O)N1[C@H]3c4cc(OC)ccc4OC[C@@H]3[C@H](c3ccccc3)[C@]1(C)C(=O)N2	FAS TE block 71.5 | FAS-TE inh conf inactive
CCC(C)(C)C1CCC(=NNS(=O)(=O)c2ccc(C)c([N+](=O)[O-])c2)CC1 (configuration not stated)	FAS TE block 73 | FAS-TE inh conf 58
CCOC(=O)[C@@]12CCC3=C1N(CCC3)C(=O)[C@H](CC(=O)NCc1cccc3ccccc13)C2	none (no result: NR3A LBD binder, FAS TE block)
COc1cc(/C=C/C(=O)OCC(=O)Nc2sc3c(c2C#N)CCC(C)C3)ccc1OCC#N (configuration not stated)	FAS TE block 64 | FAS-TE inh conf inactive
COC(=O)[C@@]12CCCCC3=C1N(CCC3)C(=O)[C@H]2CC(=O)NCC1CCCCC1	none (no result: NR3A LBD binder, FAS TE block)
CC1Cc2cc(-c3csc(NC(=O)Cc4cccs4)n3)ccc2N1S(C)(=O)=O (configuration not stated)	FAS TE block 51 | FAS-TE inh conf 53
NC(=O)C1CCN(C2=C(Cl)C(=O)c3ccccc3C2=O)CC1	FAS TE block 52 | FAS-TE inh conf inactive
CC(C)(C)C(=O)Nc1nc(C2CCCN2S(=O)(=O)c2ccc(Cl)cc2)cs1 (configuration not stated)	FAS TE block 55 | FAS-TE inh conf 65
N/C(=N\OC(=O)CC1CCCCC1)c1cccc([N+](=O)[O-])c1	FAS TE block 62 | FAS-TE inh conf 68
CCOC1=C2[C@@H](CN(S(=O)(=O)c3ccccc3C)[C@H]2c2ccc(Cl)cc2)[C@H]2C(=O)N(c3ccccc3)C(=O)[C@H]2C1	FAS TE block 83 (no result: NR3A LBD binder) | FAS-TE inh conf inactive
CCOC(=O)[C@@H]1CSCCS(=O)(=O)N1C(=O)[C@H](Cc1ccccc1)NC(=O)OC(C)(C)C	none (no result: NR3A LBD binder, FAS TE block)
O=C(NN=Cc1c(O)ccc2ccccc12)C1CC1	none
O=C(CC1C[C@H](C(=O)N2CCOCC2)[C@@]2(CCC3CCCC3)c3[nH]c4ccccc4c3CCN2C1=O)NCCCn1ccnc1 (some centres not stated)	FAS TE block 69 | FAS-TE inh conf 64
CCOC(=O)C1(C)Oc2ccccc2C(C(=O)OC)=C1C(=O)OC (configuration not stated)	none
CCCc1c(C(=O)N/N=C/c2ccc(OCc3ccccc3)cc2)nnn1-c1nonc1N	none (no result: NR3A LBD binder)
O=C(CSc1nnc(CNC(=O)c2ccc(F)cc2)o1)NCc1ccc(F)cc1	none
O=C(NC(=S)NNC(=O)c1cnccn1)c1ccc(F)cc1	none
O=C(NCCCCc1ccccc1)c1cccc([N+](=O)[O-])c1	FAS TE block 54 | FAS-TE inh conf 65
COC(=O)[C@]1(C#N)CC(=O)N(Cc2ccc(Cl)cc2)[C@@H]1c1ccccc1	none (no result: NR3A LBD binder, FAS TE block)
